Our source for the binding signal values is article PMC12136788.

B1: ENSG00000070961:be:win_4551|3pUTR|ENSG00000070961|bound_else_gene|NA|bound_elsewhere_windowed (ssRNA)
RNA: GGGAGUUCUACAGUCCGACGAUCAAUGAAAGAUGCUUGAAAUGCUUUUGUUAUUUCAGGCAAAUCAAAUUAAAUCAGACUAUCAAACUACAAGAGAACCUUAGUCUUUUUUGUUUUUGUCUAAACAUGUUAGUUUAGUGAUGUCAACAGAGGAUUGAGCAUCA
B2: chr9:122240152:122240253:-|3pUTR|ENSG00000119446|msi1|total|mutant (ssRNA)
RNA: GGGAGUUCUACAGUCCGACGAUCCUUCUUGGAGUACCGAAUUCACCAUUUUAUCCGUAAGUCUUCAAAGGAUUAUGGUGGACCCGAACUUACACCGUGCAAAACCGUCUUCUAUUUUUAACCGGAACUCCGAAAAAACUCCGACAACAGAGGAUUGAGCAUCA
B3: ENSG00000107863:be:win_1951|CDS|ENSG00000107863|bound_else_gene|NA|bound_elsewhere_windowed (ssRNA)
RNA: GGGAGUUCUACAGUCCGACGAUCCCAGUAAAUCACUUGCAUCAGAACAGUCUGUUGAAUCAGCAGACAUGGGUAAGGACUGACAGUGCCCCCGAUCAGCAAGUGGAGACUGGGAAAUCCCCCUCUUUAUCUGGAGCCUCUGCCCAACAGAGGAUUGAGCAUCA
B4: chr1:213241217:213241334:+|CDS|ENSG00000136643|unk|total|mutant (ssRNA)
RNA: GGGAGUUCUACAGUCCGACGAUCAGUUCUCCAAGAACAUCAGAUUCCCUCAGCCGAUCAAAAAACCGCCCCAUGGAAUUCUUCCGGACCGACAGUAAGGACCGCGCAAGUGAACUCCUGGGACUUGACUUUGGAGAAAAAUUGCAACAGAGGAUUGAGCAUCA
B5: chr3:121431430:121432303:-|three_prime_utr|ENSG00000051341|control|control|control (ssRNA)
RNA: GGGAGUUCUACAGUCCGACGAUCUGGAAAGAACAGAGAUUACCCUUUCACCUACCUCAGCAAAACAAACUUUCAAGUCUUGAUAGACUUAGCCUAGUAAUUUUAUAGUGAGAGUUUCAAACUAUAUAUCAGUGUCUAUAGCAUCAACAGAGGAUUGAGCAUCA
B6: chr1:213241217:213241334:+|CDS|ENSG00000136643|unk|FALSE|unique (ssRNA)
RNA: B4 RNA with C53U, C54A, C65U, C66A, C83U, C84A, C88U, C89A, C101U, C102A
B7: chr9:122240152:122240253:-|3pUTR|ENSG00000119446|msi1|FALSE|unique (ssRNA)
RNA: GGGAGUUCUACAGUCCGACGAUCCUUCUUGGAGUAUAGAAUUCACCAUUUUAUCCGUAAGUCUUCAAAGGAUUAUGGUGGACUAGAACUUACAUAGUGCAAAAUAGUCUUCUAUUUUUAAUAGGAACUUAGAAAAAACUUAGACAACAGAGGAUUGAGCAUCA
B8: ENSG00000120802:stop:overlap|stop_codon|ENSG00000120802|stop_codon|NA|stop_codon (ssRNA)
RNA: GGGAGUUCUACAGUCCGACGAUCGUGGAACAUUAUUUGGAGGAGAAGUAUGCAAAGUAAUUAAAAAGCGUGGAAAUAAACACUAGUAAAAUUAAGGACAAAAAGACAUCUAUCUUAUCUUUCAGGUACUUUAUGCCAACAUUUCAACAGAGGAUUGAGCAUCA
B9: ENSG00000177426:stop:overlap|stop_codon|ENSG00000177426|stop_codon|NA|stop_codon (ssRNA)
RNA: GGGAGUUCUACAGUCCGACGAUCCUCAAAGACAGAAGGAAUAUCUUUUUAUUGUAAACUUGAUAGUGUUAAAAGCUAAUAACUAGCUAUUUAGAGAACACAGAAACACUUGACAGUCAUCUAUCAGAUAGCAUUUCCUUUAAUCAACAGAGGAUUGAGCAUCA

Positions count from the first letter of the chain named. Over roughly 5,800 sequences, “enrichment r” has its median near 0.54; the highest 2% begin near 16. The full list was thinned out, with the highest values kept by preference.

For this assay, the target named is MSI1 full-length (mouse, UniProt Q61474 1-362). Put plainly: nsRBNS (natural sequence RNA bind-n-seq); RBNS binding buffer (assumed for nsRBNS): 25 mM Tris pH 7.5, 150 mM KCl, 3 mM MgCl2, 0.01% Triton X-100, 500 ug/ml BSA, 20 U/ml SUPERase-In, 4 C; UNK is unkempt and MSI1 is Musashi-1; names of the RNAs are library labels; protein concentration not given here; high values mean tight binding.
Sequence of MSI1 full-length (Q61474 whole entry): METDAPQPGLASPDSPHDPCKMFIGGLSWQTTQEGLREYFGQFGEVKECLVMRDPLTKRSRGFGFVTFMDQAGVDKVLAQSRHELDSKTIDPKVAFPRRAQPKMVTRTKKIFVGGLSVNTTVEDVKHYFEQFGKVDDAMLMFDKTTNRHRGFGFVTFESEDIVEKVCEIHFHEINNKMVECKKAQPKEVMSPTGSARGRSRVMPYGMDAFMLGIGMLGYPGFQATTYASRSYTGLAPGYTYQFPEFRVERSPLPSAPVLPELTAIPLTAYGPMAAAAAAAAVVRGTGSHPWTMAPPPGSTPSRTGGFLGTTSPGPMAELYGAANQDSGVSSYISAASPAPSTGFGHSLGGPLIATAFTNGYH
B1 gave a binding signal of 1.39 enrichment R.
The result for B2 reads 0.272 enrichment R; that for B3, 0.425 enrichment R.
Molecule B4 came in with a binding signal of 0.533 enrichment R.
Molecule B5 yielded a binding signal of 17.4 enrichment R.
B6 registered a binding signal of 24.6 enrichment R.
The same measure for B7: 20.5 enrichment R.
The same measure for B8: 1.57 enrichment R; for B9: 0.812 enrichment R.
